# From PubChem BioAssay AID488932 (Broad Institute, 2010)
# Potency and affinity values are given separately. Calls of active or inactive are those of the source.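 How the source made its calls: active means growth signal falls, with fitted half-maximal dose at most ten times the top valid dose; inconclusive means flat curve with a partial drop, or a poorly fitting curve; inactive means the rest, including compounds that raise signal.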
# Assay: Candida albicans growth inhibition, agent alone, dose response, counter-screen for reversing antifungal drug resistance, CaCi-2 strain, no fluconazole, dry powder, set 4 (AID 488932)
# Details: C. albicans CaCi-2 (fluconazole-resistant clinical isolate) growth, Alamar Blue, 48 h; series mostly up to 26 µM
row,Structure (SMILES),outcome
1,O=C(Nc1ccc(C(F)(F)F)cc1)N1CCN(c2ccnc3cc(Cl)ccc23)CC1,inactive
2,O=C(c1ccc(Cl)nc1)N1CCN(c2ccnc3cc(Cl)ccc23)CC1,inactive
3,O=C(c1ccc(Cl)cc1)C1CCN(c2ccnc3cc(Cl)ccc23)CC1,inactive
4,Cc1cc(N2CCN(C(=O)c3ccc(Cl)cc3)CC2)c2ccccc2n1,inactive
